Assay [1] relates to Wnt5a (protein binding on small-molecule microarray). Put plainly: Wnt5a binders on small-molecule microarray, primary screen, biophysical, 635/667 nm fluorescence (AID 1142).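 Also: fluorescence read at 667 nm with signal to noise per printed feature.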 Conditions: 635 nm fluorescence, higher = more signal.
Assay [2] in a line: cell viability in Huh7 cells, primary screen, cytotoxicity control for HCV replication inhibitor project, CellTiter-Glo luminescence, basal, 48 h (AID 1143).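 Also: Huh7 hepatoma cells carrying a hepatitis C replication reporter with no stimulus; test concentration not given here.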 Conditions: Huh7 HCV replicon, higher = more signal, called active from +8 up or from −8 down. A general note: Cellular ATP, detected with luciferase, serves as a proxy for viable cell number.
Assay [3] in a line: P. aeruginosa biofilm formation inhibitors, primary screen, PAO1 strain, BacTiter-Glo luminescence, LB-PBS (AID 1144). Conditions: 12 h, higher = more signal.
Assay [4] can be described thus: CREB reporter modulators without forskolin, primary screen, cell-based, PC12, CRE-LacZ reporter, unstimulated (AID 1145). Conditions: no forskolin, luminescence, 4.5 h, higher = more signal, called active from +8 up or from −8 down.
A short description of assay [5]: CREB reporter modulators under forskolin, primary screen, cell-based, PC12, CRE-LacZ reporter, forskolin-stimulated (AID 1146).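 Also: PC12 cells with 6xCRE LacZ reporter stimulated by forskolin 10 µM; beta-galactosidase reporter signal reflecting CREB driven transcription.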 As to conditions: luminescence, 4.5 h, higher = more signal, called active from +8 up or from −8 down.
In assay [6] the target is Streptavidin (Streptomyces avidinii) (UniProt P22629). The experiment in a line: streptavidin binders on small-molecule microarray, primary screen, artefact control for SMM compound annotation, biophysical, 635/667 nm fluorescence (AID 1147).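 Also: signal reflects streptavidin binding to arrayed compounds as a control protein.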 As to conditions: streptavidin binding, higher = more signal.
Chain of Streptavidin (Streptomyces avidinii) (P22629 whole entry, looked up): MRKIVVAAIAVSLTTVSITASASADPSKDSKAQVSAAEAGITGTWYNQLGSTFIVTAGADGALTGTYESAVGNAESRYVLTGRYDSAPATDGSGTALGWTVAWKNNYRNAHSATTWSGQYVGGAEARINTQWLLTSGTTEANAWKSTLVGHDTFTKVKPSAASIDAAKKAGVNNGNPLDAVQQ
A short description of assay [7]: small-molecule binders of probe aInhba, primary screen, biochemical, small-molecule microarray, 635/667 nm fluorescence (AID 1148).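 Also: score merges 667nm spot fluorescence with signal-to-noise for antibody binding to printed compounds.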 Conditions: higher = more signal.
In assay [8] the target is Torsin-1A (Homo sapiens) (UniProt O14656). The experiment in a line: torsin A binders from cell lysate, primary screen, small-molecule microarray, wild-type, 635/667 nm (AID 1149). Conditions: COS7 hTOR1A-WT lysate, 635 nm fluorescence, higher = more signal.
Chain of Torsin-1A (Homo sapiens) (O14656 whole entry, looked up): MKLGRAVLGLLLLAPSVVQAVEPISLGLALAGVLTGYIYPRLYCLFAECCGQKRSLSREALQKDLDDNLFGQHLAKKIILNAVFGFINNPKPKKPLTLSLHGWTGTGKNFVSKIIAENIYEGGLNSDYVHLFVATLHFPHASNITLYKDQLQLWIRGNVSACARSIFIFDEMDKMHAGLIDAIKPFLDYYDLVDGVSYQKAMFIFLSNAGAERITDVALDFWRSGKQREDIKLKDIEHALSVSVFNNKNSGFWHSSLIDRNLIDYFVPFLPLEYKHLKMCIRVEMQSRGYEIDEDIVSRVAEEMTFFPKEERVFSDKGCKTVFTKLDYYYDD
For assay [9] the target is unchanged. Put plainly: small-molecule binders of mutant TOR1A in lysate, primary screen, cell lysate, small-molecule microarray, COS7 lysate, 635/667 nm fluorescence (AID 1150).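 Also: score pools 667 nm emission and signal to noise measuring lysate protein binding.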 As to conditions: COS7 hTOR1A mutant lysate, 635 nm fluorescence, higher = more signal.
Assay [10] relates to Sonic hedgehog protein (Shh). The experiment in a line: small-molecule binders of Shh protein, primary screen, biochemical, small-molecule microarray, 635/667 nm fluorescence (AID 1151).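 Also: Shh protein binding to compounds spotted on small-molecule microarray slides; score combines spot fluorescence intensity with signal-to-noise across triplicate slides.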 Conditions: small-molecule microarray binding, 635 nm fluorescence; higher = more signal.
Assay [11] can be described thus: E. coli DRC41 culture turbidity changes, primary screen, E. coli filamentation inducer project, strain DRC41, OD650, 48 h (AID 1152).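 Also: E. coli MC1000 strain DRC41 lacking acrAB efflux pump and sulA.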 As to conditions: E. coli DRC41 (acrAB sulA), higher = more signal, called active from +8 up or from −8 down.
The nature of assay [12]: small-molecule binders of probe aLefty1, primary screen, biochemical, small-molecule microarray, 635/667 nm fluorescence (AID 1153).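 Also: score merges spot fluorescence with signal-to-noise ratio from the scanned slide images.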 Conditions: higher = more signal.
Assay [13] is described as follows: PSAC antagonists in infected red cells, primary screen, cell-based, P. falciparum Indochina, OD700, 1 h (AID 1154). Conditions: P. falciparum Indochina infected RBC osmotic lysis, higher = more signal, called active from +8 up or from −8 down.
Assay [14] in a line: PSAC antagonists in infected red cells, primary screen, cell-based, P. falciparum Indochina, OD700, 2 h (AID 1155).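 Also: lysis reports solute entry through the parasite surface anion channel PSAC; channel blockers reduce lysis of infected cells.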 As to conditions: P. falciparum Indochina infected erythrocytes, osmotic lysis OD700; higher = more signal, called active from +8 up or from −8 down.
A short description of assay [15]: osmotic lysis modulators in infected erythrocytes, primary screen, PSAC antagonist project, cell-based, P. falciparum Indochina, OD700, 3 h (AID 1156). As to conditions: higher = more signal, called active from +8 up or from −8 down.
Assay [16] can be described thus: PSAC antagonists in infected red cells, primary screen, cell-based, P. falciparum Indochina, OD700, 18 h (AID 1157). As to conditions: P. falciparum Indochina infected erythrocytes, osmotic lysis OD700, 18 h; higher = more signal, called active from +8 up or from −8 down.
Assay [17] in a line: modulators of S6 phosphorylation in cells, primary screen, cell-based, A549, cytoblot, luminescence, serum-stimulated (AID 1158).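 Also: serum-stimulated A549 lung adenocarcinoma cells; signal is phosphorylated S6 detected by cytoblot immunostaining with HRP secondary.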 Conditions: A549 phospho-S6 cytoblot, 5 h, higher = more signal.
Assay [18] deals with NADPH oxidase 2 (Homo sapiens) (UniProt P04839). The experiment in a line: NOX2-dependent H2O2 signal modulators, primary screen, NOX inhibitor project, cell-based, HEK293-NOX2, PMA-stimulated, Amplex Red fluorescence (AID 1159). Also: test concentration not given here. As to conditions: 45 min, higher = more signal, called active from +8 up or from −8 down.
Chain of NADPH oxidase 2 (Homo sapiens) (P04839 whole entry, looked up): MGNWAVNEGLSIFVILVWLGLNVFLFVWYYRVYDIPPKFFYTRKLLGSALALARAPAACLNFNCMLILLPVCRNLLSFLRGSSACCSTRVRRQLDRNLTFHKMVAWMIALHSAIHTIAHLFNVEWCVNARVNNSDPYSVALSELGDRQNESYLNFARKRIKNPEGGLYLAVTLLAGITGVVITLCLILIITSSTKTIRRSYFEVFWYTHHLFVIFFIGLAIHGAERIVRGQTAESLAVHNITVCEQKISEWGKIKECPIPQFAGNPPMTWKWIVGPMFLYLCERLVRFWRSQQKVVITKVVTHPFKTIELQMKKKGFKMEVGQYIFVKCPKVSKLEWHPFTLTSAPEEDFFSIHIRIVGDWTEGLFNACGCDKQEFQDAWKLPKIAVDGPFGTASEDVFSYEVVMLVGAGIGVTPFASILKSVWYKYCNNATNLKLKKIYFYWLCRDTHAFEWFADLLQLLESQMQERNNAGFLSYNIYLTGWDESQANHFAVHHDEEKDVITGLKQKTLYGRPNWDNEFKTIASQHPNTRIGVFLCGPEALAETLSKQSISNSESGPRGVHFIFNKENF
Assay [19] concerns the target NADPH oxidase 4 (Homo sapiens) (UniProt Q9NPH5). Put plainly: NOX4-dependent H2O2 signal modulators, primary screen, NOX inhibitor project, cell-based, HEK293-NOX4, tetracycline-induced, Amplex Red fluorescence (AID 1160). Conditions: 45 min, higher = more signal, called active from +8 up or from −8 down.
Assay [20] deals with NADPH oxidase 5 (Homo sapiens) (UniProt Q96PH1). The experiment in a line: NOX5-dependent H2O2 signal modulators, primary screen, NOX inhibitor project, cell-based, HEK293-NOX5, Amplex Red fluorescence (AID 1161). As to conditions: HEK293-NOX5, ionomycin, 45 min, higher = more signal.
Chain of NADPH oxidase 5 (Homo sapiens) (Q96PH1 whole entry, looked up): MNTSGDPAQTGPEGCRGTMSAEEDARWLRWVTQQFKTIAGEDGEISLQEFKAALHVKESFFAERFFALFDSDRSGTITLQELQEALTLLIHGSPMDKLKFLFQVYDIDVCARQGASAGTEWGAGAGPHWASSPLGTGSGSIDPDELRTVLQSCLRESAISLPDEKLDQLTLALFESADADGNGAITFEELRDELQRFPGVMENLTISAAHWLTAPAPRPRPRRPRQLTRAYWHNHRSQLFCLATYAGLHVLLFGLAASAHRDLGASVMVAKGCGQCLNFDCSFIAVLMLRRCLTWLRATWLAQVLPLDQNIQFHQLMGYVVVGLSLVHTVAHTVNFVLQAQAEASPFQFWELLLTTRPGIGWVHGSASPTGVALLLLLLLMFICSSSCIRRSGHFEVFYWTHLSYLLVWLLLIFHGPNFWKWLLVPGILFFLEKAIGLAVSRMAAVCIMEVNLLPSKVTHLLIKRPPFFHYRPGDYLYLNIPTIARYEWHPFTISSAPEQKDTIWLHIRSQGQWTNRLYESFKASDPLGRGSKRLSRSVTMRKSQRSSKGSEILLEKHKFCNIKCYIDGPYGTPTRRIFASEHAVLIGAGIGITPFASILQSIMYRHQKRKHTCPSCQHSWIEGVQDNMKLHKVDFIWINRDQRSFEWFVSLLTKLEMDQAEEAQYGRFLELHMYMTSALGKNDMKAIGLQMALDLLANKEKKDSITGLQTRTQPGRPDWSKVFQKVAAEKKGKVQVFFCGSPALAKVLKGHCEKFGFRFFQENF

Each structure is given as a SMILES string. Active and inactive are the calls of the source. Unless noted, no rule for the calls is given here.

Chain of NADPH oxidase 4 (Homo sapiens) (Q9NPH5 whole entry, looked up): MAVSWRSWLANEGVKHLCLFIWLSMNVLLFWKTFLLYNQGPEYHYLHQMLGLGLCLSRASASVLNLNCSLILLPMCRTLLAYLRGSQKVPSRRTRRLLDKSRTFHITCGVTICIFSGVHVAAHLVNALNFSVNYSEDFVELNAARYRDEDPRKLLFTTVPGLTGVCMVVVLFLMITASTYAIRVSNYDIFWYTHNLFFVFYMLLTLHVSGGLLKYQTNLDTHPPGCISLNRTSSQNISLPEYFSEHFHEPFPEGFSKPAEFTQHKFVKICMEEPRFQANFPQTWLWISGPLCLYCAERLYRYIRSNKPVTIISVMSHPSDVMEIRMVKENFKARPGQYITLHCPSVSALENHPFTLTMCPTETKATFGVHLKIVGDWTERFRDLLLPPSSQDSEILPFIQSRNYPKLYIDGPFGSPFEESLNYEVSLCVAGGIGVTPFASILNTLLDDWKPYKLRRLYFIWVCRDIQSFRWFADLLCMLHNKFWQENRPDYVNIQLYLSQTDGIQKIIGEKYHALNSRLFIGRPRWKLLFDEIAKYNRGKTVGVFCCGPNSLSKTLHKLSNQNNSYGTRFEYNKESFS

Regarding `C=C(/C(=C/C[C@H](OC(=O)c1ccncc1)c1ccc(CO)o1)c1cnc2ccccc2c1)C(C)C`, the composite z-score in assay [1] was found to be 0.49; in [6] it was 1.42; in assay [7], 0.0993; in the assay with Torsin-1A (Homo sapiens) [8] it was 0.353; with Torsin-1A (Homo sapiens) [9], 0.491; in assay [10], 1.97. Besides, in assay [12], the composite z-score came to 0.0844. In addition, the z-score in assay [2] is -0.259 (inactive); in [3], -0.747 (inactive); in assay [4] it was 1.58 (inactive); in [5] it was 0.0737 (inactive); in assay [11], -0.833 (inactive); in assay [13] it was 6.75 (inactive). Also, the z-score is 1.37 (inactive) in [14]; 1.47 (inactive) in assay [15]; 0.528 (inactive) in assay [16]; -0.702 in assay [17]; 1.42 (inactive) in assay [18]; 0.0654 (inactive) in [19]. The z-score in [20] is -0.415.

Turning to `CCCCCN1CC=CC23O[C@@H]4/C=C\CCCOC(=O)C4[C@H]2C(=O)N(C(C)CO)[C@@H]3C1=O` (stereo not given in full), the composite z-score was -0.917 in assay [1]; -0.783 in assay [6]; -0.128 in [7]; -3.18 with Torsin-1A (Homo sapiens) [8]; -2.48 with Torsin-1A (Homo sapiens) [9]; 0.0074 in assay [10]. In assay [12], the composite z-score is -0.0984. Besides, the z-score in assay [2] was 0.194 (inactive); in [3], -1.24 (inactive); in assay [4] it was -1.43 (inactive); in assay [5], -1.24 (inactive); in [11], 1.2 (inactive); in assay [13] it was 1.47 (inactive). The z-score in assay [14] was 0.175 (inactive); in assay [15], 2.32 (inactive); in assay [16], 0.503 (inactive); in [17] it was 0.566; in assay [18], 0.825 (inactive); in [19], 0.19 (inactive). For the same compound, in assay [20], the z-score was found to be 1.03.

Consider `NC(=O)NCC#Cc1ccc2c(c1)[C@]1(C(=O)N2)[C@H](c2ccccc2OCCO)N2[C@H](c3ccccc3)[C@H](c3ccccc3)OC(=O)[C@H]2[C@@H]1C(=O)O`, for which the composite z-score in [1] was -0.163; in assay [6], 0.333; in assay [7], 0.121; in the assay with Torsin-1A (Homo sapiens) [8], -0.689; in the assay with Torsin-1A (Homo sapiens) [9], 0.28; in [10], 0.028. The composite z-score in assay [12] was -0.278. In addition, the z-score in [2] is -1.22 (inactive); in assay [3] it was -1.19 (inactive); in assay [4] it was 0.595 (inactive); in [5], 1.36 (inactive); in assay [11] it was 0.851 (inactive); in assay [13], 1.07 (inactive). The z-score was -0.525 (inactive) in [14]; -1.78 (inactive) in [15]; 0.0482 (inactive) in assay [16]; 0.171 in assay [17]; 2.78 (inactive) in assay [18]; 0.517 (inactive) in assay [19]. In assay [20], the z-score is -0.123.

Regarding `C[C@@H]1NC(=O)[C@@H](Cc2ccccc2)NC(=O)[C@@]23C(=O)N[C@@H](Cc4ccccc4)C2[C@H](C)[C@@]2(C)O[C@H]2C3/C=C/C/C=C\CNC1=O` (stereo not given in full), the composite z-score in [1] was -0.186; in assay [6], -0.963; in assay [7], -0.187; with Torsin-1A (Homo sapiens) [8], 0.406; in the assay with Torsin-1A (Homo sapiens) [9] it was 0.32; in assay [10], 1.45. For the same compound, the composite z-score in [12] was -0.0046. Moreover, the z-score in assay [2] was 0.15 (inactive); in [3] it was 0.111 (inactive); in assay [4], 3.57 (inactive); in assay [5] it was 0.272 (inactive); in assay [11] it was -1.02 (inactive); in assay [13], 1.92 (inactive). The z-score was 0.581 (inactive) in [14]; 0.638 (inactive) in assay [15]; 0.159 (inactive) in assay [16]; -0.177 in [17]; 0.722 (inactive) in [18]; -0.614 (inactive) in [19]. The same compound showed a z-score in [20] of 0.523.

On to `C=CC[C@H](OC(=O)Nc1ccc(SC)cc1)c1ccc(O)c2ccccc12`, for which the composite z-score in [1] is 0.336; in assay [6], 1.61; in [7], -0.101; with Torsin-1A (Homo sapiens) [8] it was 0.557; with Torsin-1A (Homo sapiens) [9] it was 0.465; in assay [10] it was 1.76. The compound further had a composite z-score in [12] of 0.27. Besides, the z-score in assay [2] was -6.78 (inactive); in [3], -0.921 (inactive); in assay [4], 4.1 (inactive); in assay [5], 3.2 (inactive); in [11], -1.2 (inactive); in assay [13], 29.5 (active). For the same compound, the z-score is 16.8 (active) in [14]; 2.22 (inactive) in assay [15]; 1.63 (inactive) in assay [16]; 0.76 in [17]; -5.83 (inactive) in assay [18]; -1.41 (inactive) in assay [19]. Besides, in [20], the z-score was -0.0589.

In the case of `CCCC[C@@H](O)C1=C(COC)C[C@H]2C(=O)N(Cc3ccccc3)C(=O)[C@H]2[C@H]1CO`, the composite z-score in assay [1] is 0.0314; in [6], -0.0045; in [7], -0.204; with Torsin-1A (Homo sapiens) [8], 0.707; in the assay with Torsin-1A (Homo sapiens) [9], 0.69; in assay [10], 1.02. Besides, in [12], the composite z-score was -0.103. Further, the z-score in assay [2] was -0.168 (inactive); in assay [3], 0.102 (inactive); in assay [4] it was 0.216 (inactive); in assay [5] it was -0.566 (inactive); in [11] it was 0.878 (inactive); in [13] it was 1.83 (inactive). The z-score in assay [14] is -0.384 (inactive); in assay [15] it was -0.157 (inactive); in assay [16], 0.133 (inactive); in [17], 0.304; in assay [18], -0.725 (inactive); in assay [19], 0.282 (inactive). For the same compound, the z-score in assay [20] was 0.373.

`O=C(C1N=C(c2ccc(OCCCO)cc2)N(c2ccccc2)O1)N1CCCCC1` (stereo not given): the composite z-score in [1] came to 0.296; in assay [6], 1.56; in assay [7], 0.271; in the assay with Torsin-1A (Homo sapiens) [8], 0.407; with Torsin-1A (Homo sapiens) [9] it was 0.854; in assay [10], 0.17. Further, the composite z-score in assay [12] came to 0.0338. In addition, the z-score in assay [2] was -0.163 (inactive); in assay [3], 1.52 (inactive); in assay [4], 0.0918 (inactive); in [5] it was 1.91 (inactive); in assay [11] it was 0.666 (inactive); in assay [13] it was 13.2 (active). Also, the z-score is 1.66 (inactive) in assay [14]; 0.374 (inactive) in assay [15]; 0.423 (inactive) in assay [16]; -0.0704 in assay [17]; 1.12 (inactive) in assay [18]; 0.209 (inactive) in [19]. Besides, the z-score in assay [20] is -0.404.

Regarding `O[C@@H](Cc1ccccc1)[C@@H](/C=C/C1CC1)N(CC#Cc1ccccc1)Cc1ccccc1Br`, the composite z-score is -1.03 in assay [1]; -0.5 in [6]; -0.183 in assay [7]; -0.802 with Torsin-1A (Homo sapiens) [8]; -0.744 with Torsin-1A (Homo sapiens) [9]; -1.5 in [10]. Besides, the composite z-score in [12] was determined as 0.187. Moreover, the z-score in assay [2] is -1.72 (inactive); in [3] it was 0.357 (inactive); in assay [4], 2.41 (inactive); in assay [5] it was 0.21 (inactive); in assay [11] it was 0.241 (inactive); in assay [13], 2.05 (inactive). The z-score is 1.37 (inactive) in assay [14]; 0.108 (inactive) in assay [15]; 0.475 (inactive) in assay [16]; 0.131 in [17]; -0.612 (inactive) in [18]; 0.221 (inactive) in assay [19]. This compound registered a z-score in assay [20] of -0.586.

The values above are taken from PubChem BioAssay.
